Source: PubChem BioAssay (National Center for Advancing Translational Sciences (NCATS))
MCF10A rerep – DNA re-replication induction in MCF 10a cells; hit rate 2.9% among 350,000; Potency, µM (series often up to 46.1 µM), without a hit: top-dose activity, positive = re-replication, most hits filed as activators; MCF 10A DNA re-replication, Hoechst nuclear intensity, 48 h; also: potency is read from the fitted curve at half-maximal effect; % of control where 0% means no effect; nearly all actives have a fitted effect of over 50% in size
IL-1B inflam inh – blocks inflammasome-driven IL-1 beta release. THP-1 LPS/ATP IL-1B secretion, AlphaLISA, 16 h; stronger effect = lower value. activity change, % at 57.5 µM. hit rate 4.7% among 360,000; in the data active = activity change below about -50%; inconclusive = mostly about -30% to -49%; also: % is scaled to controls: 0 for no effect and ±100 for the full control effect
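Secreted IL-1B measured by AlphaLISA bead assay after 16 h compound exposure of THP-1 cells; compounds (final up to 57.5 uM) added 1 h before LPS (250 ng/mL) and ATP (1.25 mM) stimulation; lower signal means less secretion.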
TDP1 cell CPT – DT40-hTDP1 cell growth loss with CPT | hit rate 12% among 420,000 | Potency, µM (titrated, usually from 46.2 µM), for inactives: top-dose activity change, negative = growth inhibition, actives largely listed as inhibitors | chicken DT40 Tdp1-/-;hTDP1 cells + 20 nM CPT, ATP luminescence, 48 h; also: potency is read from the fitted curve at half-maximal effect; % is scaled to controls: 0 for no effect and ±100 for the full control effect; nearly all actives have a fitted effect of over 55% in size
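Chicken DT40 Tdp1-/- cells stably complemented with human TDP1 were seeded at 400 cells/well in medium containing 20 nM camptothecin, exposed to pin-transferred compounds, and grown at 37 °C for at least 48 hr. Viability was read as ATP luminescence.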
SW480 rereplic – induces DNA re-replication in SW480 colon adenocarcinoma cells | Potency, µM (series often up to 46.1 µM), inactives show at the highest dose re-replication activation, most hits filed as activators | hit rate 1.8% among 340,000 | SW480 DNA re-replication, Hoechst DNA content imaging, 48 h | AID 624297; also: potency is read from the fitted curve at half-maximal effect; % of control where 0% means no effect; nearly all actives have a fitted effect of over 55% in size
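Quantitative HTS format with DMSO vehicle controls; 48 hr drug incubation at 37 C, then 40 min Hoechst staining and scanning imager measurement at 405 nm excitation.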
DT40 TDP1 no CPT – qHTS for Inhibitors of human tyrosyl-DNA phosphodiesterase 1 (TDP1): qHTS in cells in absence of CPT | DT40 Tdp1-/- hTDP1 cells, no CPT, ATP luminescence, 48 h | Potency, µM (titrated, usually from 46.2 µM), for inactives: at the highest dose activity change, negative = growth inhibition, hits mostly inhibitors | hit rate 15% among 420,000 | AID 686978, 2013; also: potency is read from the fitted curve at half-maximal effect; % is scaled to controls: 0 for no effect and ±100 for the full control effect; nearly all actives have a fitted effect of over 55% in size
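Compound effects on proliferation are scored in DT40 Tdp1-/-;hTDP1 cells in the absence of CPT. ATP levels (CellTiter-Glo luminescence) are recorded after a ≥48 hr, 37 °C incubation.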
BCR signal inh – chronic active BCR signaling inhibition | ABC-DLBCL IkBa-CBG/CBR reporter, luminescence ratio, 4 h | Potency, µM (doses to about 46.1 µM), for the others: top-dose activity change, negative = inhibition, most hits filed as inhibitors | hit rate 0.05% among 340,000; active = well fitted inhibition curve with a large enough effect in the signal ratio, with a control signal flat, not every such curve was filed as active; inconclusive = small, poorly fitted or top-dose-only effect, or effect the other way, or a change in a side signal; the % refers to the signal ratio;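 also: potency is read from the fitted curve at half-maximal effect; plate controls were basal doxycycline-induced cells for no effect and cells given 10 µM MG132 for full effect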
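Doxycycline induced both beetle luciferases in TMD8 lymphoma cells; IKK-driven degradation limits the IkappaBalpha-fused green signal, while red luminescence normalises for cell number and nonspecific effects. Compounds tested up to 46 uM, 4 hrs.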
The depositor's hits bear a star; ? = inconclusive; · = no result given; [ ] = remark or other dose. This is a sample that favours compounds with a hit; in the whole collection about 19% have one here. Unless noted, calls follow the shape of the dose curve; as a rule, active = well fitted curve in the direction sought with a large enough effect; inconclusive = small, poorly fitted or top-dose-only effect, or another doubt; inactive = no such curve, though single readings can be large; an effect the other way counts as inactive or inconclusive.

SMILES	MCF10A rerep	IL-1B inflam inh	TDP1 cell CPT	SW480 rereplic	DT40 TDP1 no CPT	BCR signal inh
O=C(CN1CCCN(Cc2ccccc2Cl)S1(=O)=O)Nc1ccc2c(c1)OCCO2	·	·	?	·	-25%	·
O=C(CCC(=O)c1ccccc1)Nc1ccc(F)c(Cl)c1	·	·	11%	·	3%	-16%
COc1ccc(-n2ncc(C(=O)N3CCOCC3)c2C2CCN(C(=O)OC(C)(C)C)CC2)cc1	·	·	6%	·	-1%	·
COc1cc(OC)cc(C(=O)NNC(=O)CCNS(=O)(=O)c2ccc(Br)cc2)c1	-7%	4	-26%	-9%	-18%	-8%
O=C(Nc1ccccc1N1CCN(C(=O)c2ccccc2)CC1)c1ccc([N+](=O)[O-])o1	?	2	21µM*	?	15µM*	-2%
O=C(CCNS(=O)(=O)c1cccc2nsnc12)Nc1ccc(F)cc1	·	·	-4%	·	-15%	·
Cc1cc(C(=O)NCCC2=CCCCC2)c(C)o1	?	-25	?	?	18µM*	?
O=C(c1ccccc1-n1cccn1)N1CCc2c([nH]c3ccccc23)C1c1ccccn1 (stereo unspecified)	-5%	-11	10µM*	-37%	10µM*	-10%
CCOc1ccc(CN2CCC(C(=O)Nc3cccc(-c4ccn[nH]4)c3)CC2)cc1Cl	?	-76*	?	?	?	-11%
O=C(NC1CC(=O)N(c2ccc(F)cc2)C1)c1cc2ccccc2o1 (stereo unspecified)	·	·	-18%	·	-13%	?
CC(C)c1nc2cc(C(=O)N3CCNC(=O)C3c3cccc(F)c3)ccc2o1 (stereo unspecified)	13%	12	-3%	1%	-25%	5%
Nc1nc2ccccc2n1/N=C/c1ccc([N+](=O)[O-])s1	6%	-15	2.1µM*	?	2.9µM*	9%
C[C@H](CO)N1C[C@H](C)[C@@H](CN(C)C(=O)Nc2ccc3c(c2)OCO3)Oc2ccc(NS(=O)(=O)c3ccc(F)cc3)cc2C1=O	?	-3	8%	?	13%	?
O=C(c1cnc2n(c1=O)CCS2)N(C1CCCCC1)C1CCCCC1	13%	17	?	-2%	23µM*	2%
CCOc1ccc(CCNC(=O)c2ccc3c(c2)N(Cc2ccccc2F)C(=O)c2ccccc2S3=O)cc1OCC (stereo unspecified)	·	·	?	·	23µM*	·
CC(C)(CNC(=O)c1cc(-c2ccc(Cl)s2)nc2ccccc12)N1CCOCC1	?	?	?	23µM*	?	2%
CN(Cc1ccccc1)C(=O)c1ccc([N+](=O)[O-])o1	16µM*	?	23µM*	6.5µM*	?	7%
C[C@@H]1CC=C[C@H]2[C@H]1C(=O)N(Cc1ccccc1)[C@H]2c1ccc(F)c(/C=C/c2ccccc2)c1	-16%	13	8.2µM*	1%	8.2µM*	5%
COc1ccc(Cl)cc1NC(=O)CSc1nnc(Cc2cccn2C)n1-c1ccc(F)cc1	12%	-8	26µM*	?	?	?
CC1(C)CC(N2CCCC2)=CC(=[N+]2CCCC2)C1	-2%	-8	0.41µM*	0%	0.29µM*	7%
CCc1ccc(NC(=O)CSc2nc3cc(C(=O)OC)ccc3c(=O)n2Cc2ccco2)cc1	-182%[0.0737 µM]	-8	16µM*	17%	10µM*	-12%
Cc1ccc(S(=O)(=O)NCCC(=O)N2CCC(Cc3ccccc3)CC2)cc1	?	0	15µM*	0%	21µM*	2%
CCn1c(SCC(=O)Nc2ccc(C)cc2)nnc1-c1ccccn1	0%	-16	?	29%	-13%	?
Cc1ccc2c(c1)C(=C(C#N)C#N)CCN2	11%	4	-27%	9%	?	·
COCCCN1C(=O)C(CC(=O)NCC2CCCCC2)CC(C(=O)N2CCOCC2)=C1C (stereo unspecified)	·	-2	3%	·	4%	·
SMILES	MCF10A rerep	IL-1B inflam inh	TDP1 cell CPT	SW480 rereplic	DT40 TDP1 no CPT	BCR signal inh
C[C@H](CO)N1C[C@H](C)[C@@H](CN(C)C(=O)NC2CCCCC2)Oc2ccc(NC(=O)Nc3ccccc3)cc2C1=O	2%	7	-16%	-2%	-11%	1%
CCOC(=O)c1c(C)n(C(=O)c2ccco2)c(=O)n1C(=O)c1ccco1	8%	-68*	-23%	-3%	-19%	-1%
Cc1ccc(OCC(=O)Nc2cccc(OCc3cc(=O)n4cccc(C)c4n3)c2)cc1C	·	·	15µM*	·	18µM*	·
CC(C)CC(=O)NC(NC(=O)CC(C)C)c1cccc([N+](=O)[O-])c1	0%	0	18%	-20%	-4%	-8%
CC(O)(Cc1cccnc1)c1cccs1 (stereo unspecified)	-3%	21	9%	-2%	0%	·
Cc1cc(Nc2ccccc2Cl)nc(-c2ccccc2O)n1	?	-70*	?	?	?	?
N#Cc1cccnc1N1CCN(C(=O)c2cccc3c2C(=O)c2ccc(Cl)cc2S3(=O)=O)CC1	0%	-99*	?	4%	16µM*	?
Cc1cccn2c(=O)c(/C=C(\C#N)S(=O)(=O)c3ccccc3)c(Oc3ccc(Cl)cc3)nc12	17%	-8	?	-1%	18µM*	1%
O=C(NCCc1ccccc1)C1CCCN1S(=O)(=O)c1ccc(Cl)cc1 (stereo unspecified)	-5%	-12	-27%	-4%	?	12%
Cc1cccc(C(C)C)c1NC(=O)COC(=O)CCC(=O)N(CC(C)C)c1c(N)n(CC(C)C)c(=O)[nH]c1=O	·	13	-2%	·	-16%	·
CC(C)c1ccc(-c2nnc3n(CCc4ccccc4)c(=O)c4ccccc4n23)cc1	·	·	?	·	18µM*	·
CCCCCC(=O)NNC(=S)NC(=O)c1ccccc1[N+](=O)[O-]	5%	174	?	13%	?	0%
Fc1cccc(Cc2c(-c3ccccc3)nc3ccc(Br)cn23)c1	·	8	?	·	?	·
C[C@H]1COC(=O)[C@H](Cc2ccc(F)cc2)C/C=C\C[C@@H](CC(=O)N(CCO)Cc2ccccc2)C(=O)N1	10%	-6	15µM*	-13%	21µM*	-1%
CC1CCN(C(=O)c2ncn3c2c(=O)[nH]c2ccc(Br)cc23)CC1	·	-1	-1%	·	-2%	·
COc1ccc(Br)cc1CNC(=O)c1ccc2c(c1)N(C)CCS2	3%	-13	23µM*	-2%	?	0%
Cc1ccc(C(=O)NCC(=O)NC23CC4CC(CC(C4)C2)C3)cc1	?	15	-3%	-6%	3%	3%
Cc1ccc(S(=O)(=O)N2CCN(c3nc(-c4ccncc4)nc4ccccc34)CC2)cc1	·	·	-16%	·	11µM*	·
